For 10 compounds, growth inhibition results are on record in PubChem BioAssay (NCI).

This is part of a sample that, as a whole, favours compounds with a hit. Of some 79,000 tested, about 15% had one in any assay. A number with no mark means an inactive call. Calls of active or inactive are those of the source. Rule as the data show it: active = growth inhibition above about 70%; inactive = the rest.

A short description of assay [1]: NCI Yeast Anticancer Drug Screen. Data for the rad50 strain (AID 155).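 Also: 0% = growth of vehicle-only cultures of the same strain.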 Conditions: S. cerevisiae rad50 strain growth inhibition, stronger effect = higher value. The essentials:
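Compounds were tested on a yeast strain with an engineered DNA damage repair alteration; the reported value is growth inhibition normalised to vehicle treatment.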

The nature of assay [2]: NCI Yeast Anticancer Drug Screen. Data for the mec2-1 strain (AID 157). Conditions: S. cerevisiae mec2-1 strain, stronger effect = higher value. The essentials:
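Using mec2-1 yeast: add compound, measure growth, express inhibition versus vehicle-treated cultures.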

Assay [3] in a line: NCI Yeast Anticancer Drug Screen. Data for the sgs1 mgt1 strain (AID 161).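 Also: 0% = growth of cultures given vehicle only.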 Conditions: S. cerevisiae sgs1 mgt1 strain, stronger effect = higher value. The essentials: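 Compounds are added to genetically altered yeast, and growth is compared with cultures given vehicle alone to give percent inhibition.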
Assay [4] is described as follows: NCI Yeast Anticancer Drug Screen. Data for the cln2 rad14 strain (AID 165).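 Also: 0% = growth equal to vehicle treated cultures.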 The conditions noted are these: S. cerevisiae cln2 rad14 strain, stronger effect = higher value. The essentials: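 Yeast strain cln2 rad14, bearing defects in cell cycle control and DNA repair, serves as the test system; values reflect growth inhibition compared with vehicle.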
A short description of assay [5]: NCI Yeast Anticancer Drug Screen. Data for the bub3 strain (AID 167). The conditions noted are these: S. cerevisiae bub3 mutant strain, stronger effect = higher value. The essentials: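 Growth of a checkpoint-deficient yeast mutant is measured after compound exposure. Values represent inhibition relative to vehicle.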
Assay [6] is described as follows: NCI Yeast Anticancer Drug Screen. Data for the mlh1 rad18 strain (AID 175). Conditions: S. cerevisiae mlh1 rad18 strain growth inhibition, stronger effect = higher value. The essentials: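 Steps: expose repair-defective yeast to compound; measure growth; express inhibition against vehicle-treated controls.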
[7] abbreviates: at 5.0 µM (retest, dose inferred, filed as 0.5).
The mark [8] stands for this setting: at 50.0 µM (retest, dose inferred, filed as 5.0).

As to `O=C(NCCCCCNC(=O)C12CC3CC(CC(C3)C1)C2)C12CC3CC(CC(C3)C1)C2`, the growth inhibition was 8% in assay [1] (setting [7]); 7% in assay [1] (setting [8]); 5.9% in assay [1] (at 50.0 µM); 5% in assay [2] (setting [7]); -8% in assay [2] (setting [8]); 27.8% in assay [2] (at 50.0 µM). The growth inhibition in assay [3] (setting [7]) was 7%; in assay [3] (setting [8]) it was 7%; in assay [3] (at 50.0 µM), -5.15%; in assay [4] (setting [7]), -1%; in assay [4] (setting [8]), -2%; in assay [4] (at 50.0 µM) it was 40.2%. Also, the growth inhibition in assay [5] (setting [7]) was 4%; in assay [5] (setting [8]), 0%; in assay [5] (at 50.0 µM) it was 1.75%; in assay [6] (setting [7]) it was 3%; in assay [6] (setting [8]), 12%; in assay [6] (at 50.0 µM), 4.15%.

Regarding `CCCCCCCCCCCCCCCCCO`, the growth inhibition in assay [1] (setting [7]) was -4%; in assay [1] (setting [8]), 6%; in assay [1] (at 50.0 µM), 71% (active); in assay [2] (setting [7]) it was -3%; in assay [2] (setting [8]), -7%; in assay [2] (at 50.0 µM), 63.3%. For the same compound, the growth inhibition is -3% in assay [3] (setting [7]); 7% in assay [3] (setting [8]); 50% in assay [3] (at 50.0 µM); -1% in assay [4] (setting [7]); -5% in assay [4] (setting [8]); -15.6% in assay [4] (at 50.0 µM). Also, the growth inhibition in assay [5] (setting [7]) was 10%; in assay [5] (setting [8]) it was 8%; in assay [5] (at 50.0 µM), 75.2% (active); in assay [6] (setting [7]), -9%; in assay [6] (setting [8]), -3%; in assay [6] (at 50.0 µM), 77.8% (active).

In the case of `Nc1nc(-c2ccccc2)c(-c2ccccc2)c(-c2nc(N)nc(-c3ccccc3)c2-c2ccccc2)n1`, the growth inhibition in assay [1] (setting [7]) was 7%; in assay [1] (setting [8]), -3%; in assay [1] (at 50.0 µM), -4%; in assay [2] (setting [7]), 6%; in assay [2] (setting [8]) it was 16%; in assay [2] (at 50.0 µM) it was -6%. Further, the growth inhibition in assay [3] (setting [7]) is -1%; in assay [3] (setting [8]), 0%; in assay [3] (at 50.0 µM), -16.9%; in assay [4] (setting [7]), 21%; in assay [4] (setting [8]) it was 12%; in assay [4] (at 50.0 µM), 2.45%. For the same compound, the growth inhibition in assay [6] (setting [7]) was -12%; in assay [6] (setting [8]) it was -16%; in assay [6] (at 50.0 µM), 7.8%.

Turning to `c1cc[c]([Sn]([S]c2cccc3cccnc23)([S]c2cccc3cccnc23)[c]2ccccc2)cc1`, the growth inhibition was 98% (active) in assay [1] (setting [7]); 99% (active) in assay [1] (setting [8]); 96.8% (active) in assay [1] (at 50.0 µM); 99% (active) in assay [2] (setting [7]); 100% (active) in assay [2] (setting [8]); 98% (active) in assay [2] (at 50.0 µM). Moreover, the growth inhibition in assay [3] (setting [7]) is 98% (active); in assay [3] (setting [8]), 99% (active); in assay [3] (at 50.0 µM), 98% (active); in assay [4] (setting [7]), 98% (active); in assay [4] (setting [8]) it was 98% (active); in assay [4] (at 50.0 µM), 95.5% (active). Further, the growth inhibition in assay [6] (setting [7]) is 98% (active); in assay [6] (setting [8]), 99% (active); in assay [6] (at 50.0 µM), 97.6% (active).

For the compound `Cc1c[n+](=O)c2ccccc2n1[O-]`, the growth inhibition in assay [1] (setting [7]) was -21%; in assay [1] (setting [8]), 10%; in assay [1] (at 50.0 µM), 2.6%; in assay [2] (setting [7]) it was -14%; in assay [2] (setting [8]), -16%; in assay [2] (at 50.0 µM), -16.6%. For the same compound, the growth inhibition in assay [3] (setting [7]) was -9%; in assay [3] (setting [8]), -7%; in assay [3] (at 50.0 µM), -20.4%; in assay [4] (setting [7]) it was 8%; in assay [4] (setting [8]) it was 1%; in assay [4] (at 50.0 µM) it was 70.8% (active). For the same compound, the growth inhibition in assay [6] (setting [7]) was -11%; in assay [6] (setting [8]), -6%; in assay [6] (at 50.0 µM) it was -0.1%.

Turning to `Cc1cc([N+](=O)[O-])cc(Cl)c1O`, the growth inhibition in assay [1] (setting [7]) was -21%; in assay [1] (setting [8]), 51%; in assay [1] (at 50.0 µM), 79.1% (active); in assay [2] (setting [7]), -6%; in assay [2] (setting [8]), 79% (active); in assay [2] (at 50.0 µM), 88.3% (active). Besides, the growth inhibition in assay [3] (setting [7]) is -4%; in assay [3] (setting [8]), 87% (active); in assay [3] (at 50.0 µM) it was 88% (active); in assay [4] (setting [7]), 7%; in assay [4] (setting [8]) it was 69%; in assay [4] (at 50.0 µM), 85.2% (active). The growth inhibition in assay [5] (setting [7]) was -21%; in assay [5] (setting [8]), 66%; in assay [5] (at 50.0 µM), 82.3% (active); in assay [6] (setting [7]) it was -58%; in assay [6] (setting [8]) it was 64%; in assay [6] (at 50.0 µM), 80% (active).

Turning to `Nc1ccc(Cc2ccc(Cl)cc2)cc1`, the growth inhibition in assay [1] (setting [7]) is -156%; in assay [1] (setting [8]), 93% (active); in assay [1] (at 50.0 µM) it was 99.2% (active); in assay [2] (setting [7]), -51%; in assay [2] (setting [8]), 96% (active); in assay [2] (at 50.0 µM) it was 99% (active). Besides, the growth inhibition was -66% in assay [3] (setting [7]); 95% (active) in assay [3] (setting [8]); 99.3% (active) in assay [3] (at 50.0 µM); -60% in assay [4] (setting [7]); 94% (active) in assay [4] (setting [8]); 97.9% (active) in assay [4] (at 50.0 µM). Besides, the growth inhibition in assay [5] (setting [7]) is -66%; in assay [5] (setting [8]), 95% (active); in assay [5] (at 50.0 µM), 98.8% (active); in assay [6] (setting [7]) it was -129%; in assay [6] (setting [8]) it was 95% (active); in assay [6] (at 50.0 µM), 99.2% (active).

As for `CC(C(O)c1ccccc1)C(O)(C(F)(F)F)C(F)(F)F` (stereo not drawn), the growth inhibition was 8% in assay [1] (setting [7]); 13% in assay [1] (setting [8]); 8.95% in assay [1] (at 50.0 µM); 6% in assay [2] (setting [7]); -3% in assay [2] (setting [8]); -7.6% in assay [2] (at 50.0 µM). Besides, the growth inhibition in assay [3] (setting [7]) was 3%; in assay [3] (setting [8]), 10%; in assay [3] (at 50.0 µM), -15.9%; in assay [4] (setting [7]), 1%; in assay [4] (setting [8]), -4%; in assay [4] (at 50.0 µM), 15.5%. For the same compound, the results for the growth inhibition in assay [6] (setting [7]), in assay [6] (setting [8]) and in assay [6] (at 50.0 µM) were 18%, 6% and 17.4%, respectively.

With `CC(C)(Sc1cc(Cl)c(Cl)c(Cl)c1)C(=O)OCCN1CCOCC1`, the growth inhibition in assay [1] (setting [7]) is 78% (active); in assay [1] (setting [8]) it was 98% (active); in assay [1] (at 50.0 µM), 98.2% (active); in assay [2] (setting [7]), 77% (active); in assay [2] (setting [8]), 98% (active); in assay [2] (at 50.0 µM), 99.6% (active). Also, the growth inhibition in assay [3] (setting [7]) is 87% (active); in assay [3] (setting [8]) it was 98% (active); in assay [3] (at 50.0 µM), 99.4% (active); in assay [4] (setting [7]) it was 59%; in assay [4] (setting [8]), 96% (active); in assay [4] (at 50.0 µM), 98.3% (active). In addition, the growth inhibition was 76% (active) in assay [5] (setting [7]); 92% (active) in assay [5] (setting [8]); 99.2% (active) in assay [5] (at 50.0 µM); 67% in assay [6] (setting [7]); 98% (active) in assay [6] (setting [8]); 97.5% (active) in assay [6] (at 50.0 µM).

For the compound `Cc1cc2nc(CS)[nH]c2cc1C`, the growth inhibition in assay [1] (setting [7]) is -13%; in assay [1] (setting [8]), 41%; in assay [1] (at 50.0 µM), 66.3%; in assay [2] (setting [7]), 4%; in assay [2] (setting [8]), 44%; in assay [2] (at 50.0 µM), 51.9%. In addition, the growth inhibition in assay [3] (setting [7]) is 15%; in assay [3] (setting [8]) it was 70% (active); in assay [3] (at 50.0 µM), 70.8% (active); in assay [4] (setting [7]), 31%; in assay [4] (setting [8]), 51%; in assay [4] (at 50.0 µM) it was 43.2%. Also, the growth inhibition is 26% in assay [5] (setting [7]); 85% (active) in assay [5] (setting [8]); 55.9% in assay [5] (at 50.0 µM); -13% in assay [6] (setting [7]); 61% in assay [6] (setting [8]); 44.2% in assay [6] (at 50.0 µM).
